# Tested on: DYRK2
# Settings: concentration: 1 μM,replicates: in singlicate; n = 1
# 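Further: KINOMEscan kinase panel screen.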
row,Compound,%Inh [%]
1,Cc1cccc2c(-c3ccncc3)c(-c3ccc(F)cc3)nn12.Cl [GW461487],10
2,COc1cccc(C2=C(Nc3cccc(Cl)c3)C(=O)NC2=O)c1 [SB-341556],2
3,OCCn1cc(-c2cnc3nnn(Cc4ccc5ncccc5c4)c3n2)cn1,0
4,CC(=O)c1c(-c2ccncc2)[nH]c(-c2ccncc2)c1C [GW493036],92.3
5,Cn1ccc2ncnc(Oc3ccc(NC(=O)Nc4cncc(C(F)(F)F)c4)c(Cl)c3)c21,0
6,O=c1[nH]cc(-c2ccc(O)cc2)c2sc(-c3ccncc3)cc12 [GSK1033723],87
7,COC(=O)c1cccc(NC(=O)NC2CCN(c3ccnc(NCc4ccc(F)cc4)n3)CC2)c1 [GSK1379860],2
8,Cn1ccc2ncnc(Oc3ccc(NC(=O)Nc4cccc(C(F)(F)F)c4)c(F)c3)c21,0
9,Cl.c1ccc(Oc2ccc(Nc3ccnc4cc(-c5ccc(CN6CCNCC6)o5)ccc34)cc2)nc1 [GW567142],33
10,CS(=O)(=O)c1cccc(CNc2nc(Nc3ccc4c(c3)[C@@H]3C[C@@H]4CNC3=O)ncc2C(F)(F)F)c1,12
11,C[C@@H](Oc1cc(-n2cnc3ccc(-c4ccncc4)cc32)sc1C(N)=O)c1ccccc1Cl [GSK483724],48
12,CCOC(=O)N1CCC(n2cnc(-c3ccc(F)cc3)c2-c2ccnc(N)n2)CC1 [SB-219952],21
13,Cn1ccc2ncnc(Oc3ccc(NC(=O)Nc4cc(C(C)(C)C)on4)c(Cl)c3)c21,23
14,Cc1n[nH]c2cc(Nc3ccnc(Nc4cccc(CN5CCOCC5)c4)n3)ccc12 [GW682569],25
15,NC(=O)c1ccc(-c2cc3ncnc(SCC(=O)O)c3s2)cc1,47
16,Cc1ccc(CC(=O)N2CCc3cc(-c4cn(C)c5ncnc(N)c45)ccc32)cc1 [GSK2634758],7
17,COc1ccc(Nc2nccc(N3CCC(NC(=O)c4cccc(C#N)c4)C3)n2)cc1 (stereo not drawn) [GSK1379730],0
18,Cn1ccc2ncnc(Oc3ccc(NC(=O)Nc4cccc(C(F)(F)F)c4)c(Cl)c3)c21,0
19,O=C(Nc1ccccc1)c1cccc(Oc2ccc3nccn3n2)c1,0
20,Cn1ccc2ncnc(Oc3ccc(NC(=O)Nc4cnn(C(C)(C)C)c4)c(Cl)c3)c21,6
21,CCn1c(-c2nonc2N)nc2cncc(CNC3CCNCC3)c21.Cl [SB-747651],25
22,COc1cc2nccc(Nc3ccc(Oc4ccccc4)cc3)c2cc1OC.Cl [GI261656],9
23,Cl.Cl.NC[C@H](CC1CCCCC1)NC(=O)c1ccc(-c2ccnc3[nH]ccc23)s1 [GSK1581428],80
24,Cc1cccc(-c2nc(Nc3ccncc3)c3sccc3n2)n1 [GW869641],35

# Reference: PMC5540273 (PLoS ONE, 2017)
